The values that follow come from PubChem BioAssay (EPA / NIEHS).

Records with an inconclusive call do not appear. The source made the active and inactive calls. How the source made its calls, unless noted: active means hit-call score of the fitted dose curve at least 0.9, where 1 is the maximum; inconclusive means response in the unintended direction; inactive means score below 0.9.

In assay [1] the target is Nucleoli Translocation, AR (gene 367) (UniProt P10275). Briefly: UPITT_HCI_U2OS_AR_TIF2_Nucleoli_Agonist: University of Pittsburgh U2OS Androgen Receptor-Transcriptional Intermediary Factor 2 (AR-TIF2) Agonism High Content Imaging Assay for Nucleoli Translocation (AID 2283998). Put shortly:
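U2OS cells expressing RFP-tagged human AR and GFP-tagged TIF2; red fluorescence in nucleoli quantified by high-content imaging. Primary screen at 20 uM final (0.2% DMSO); concentration-response 0.195–50 uM (0.5% DMSO), fitted upward versus DMSO.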

Assay [2] deals with Ratio of Nucleoli Translocation and Cytoplasm, AR (gene 367) (UniProt P10275). Briefly: UPITT_HCI_U2OS_AR_TIF2_Nucleoli_Cytoplasm_Ratio_Agonist: University of Pittsburgh U2OS Androgen Receptor-Transcriptional Intermediary Factor 2 (AR-TIF2) Agonism High Content Imaging Assay for Ratio of Nucleoli Translocation and Cytoplasm (AID 2284000).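 Further: hits raise the red nucleolar to cytoplasm ratio above vehicle.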 In short, it runs like this:
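U2OS cells expressing RFP-tagged human AR and GFP-tagged TIF2 were imaged by high-content fluorescence microscopy. The endpoint is the ratio of nucleolar to cytoplasmic red fluorescence, fitted for gain of signal relative to DMSO. Concentration-response spanned 0.195 to 50 uM final (0.5% DMSO).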

Assay [3] relates to DIO1 (gene 1733). Briefly: CCTE_GLTED_hDIO1: CCTE's human Deiodinase 1 (DIO1) Inhibition Assay, Great Lakes Toxicology and Ecology Division (GLTED) Lab (AID 2283987).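 Further: isolated human DIO1 enzyme in a cell-free setup rather than cells; enzyme activity read as free iodide liberated from substrate via Sandell-Kolthoff colorimetry.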 Put shortly:
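Cell-free human DIO1 enzyme incubated 3 h with test chemical; iodide freed from substrate then measured by Sandell-Kolthoff absorbance. Run in triplicate; loss of signal relative to DMSO taken as inhibition.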

Assay [4] concerns the target Nucleoli Translocation, AR (gene 367) (UniProt P10275). As to the kind of experiment: UPITT_HCI_U2OS_AR_TIF2_Nucleoli_Antagonist: University of Pittsburgh U2OS Androgen Receptor-Transcriptional Intermediary Factor 2 (AR-TIF2) Antagonism High Content Imaging Assay for Nucleoli Translocation (AID 2283997). Put shortly:
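U2OS cells expressing RFP-tagged human AR and GFP-tagged TIF2 were imaged by high-content fluorescence microscopy for red AR signal in the nucleolar region. Compounds were screened at 20 uM final (0.2% DMSO), with activity fitted relative to DHT as baseline.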

Assay [5] addresses Thyroid hormone receptor alpha (Rattus norvegicus) + Thyroid hormone receptor beta (Rattus norvegicus) (UniProt P18113+P63059). Briefly: TOX21_TR_LUC_GH3_Agonist_Followup: Tox21 GH3 Thyroid Hormone Receptor Agonism Luciferase Follow-Up Assay (AID 2283939). Put shortly: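 Rat GH3 cells (1,500/well) in serum-free assay medium, treated with 15-point series, 92 uM to 5 nM final, for 24 h at 37C. Luciferase via ONE-Glo luminescence; gain of signal fitted against DMSO, T3 positive control.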

Assay [6] has as its target THRA (gene 7067) (UniProt P10827). Briefly: TOX21_TRA_COA_Agonist_Followup_ratio: Tox21 Thyroid Hormone Receptor alpha Agonism through Coactivator Recruitment Follow-Up Assay, Ratio (AID 2283948; active means hit-call score of the fitted dose curve at least 0.9, where 1 is the maximum; inactive means score below 0.9). In short, it runs like this:
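Cell-free TR-FRET: GST-tagged TRα LBD (2.5 nM) with 0.10% BSA and compound, then fluorescein-SRC-2 peptide (200 nM) and Tb-anti-GST antibody (2 nM). Readout 520:495 nm ratio (ex 340 nm), normalized to DMSO (0%) and T3 (100%).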

For assay [7], the target named is THRB (gene 7068) (UniProt P10828). Briefly: TOX21_TRB_BLA_Agonist_Followup_ratio: Tox21 Thyroid Hormone Receptor beta Agonism Beta-lactamase (BLA) Follow-Up Assay, Ratio (AID 2283954). Put shortly: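 Human TRβ LBD–GAL4 DBD fusion in GeneBLAzer UAS-bla HEK293T cells; 11 concentrations in triplicate, 18 h at 37°C/5% CO2, T3 as agonist control. CCF4-AM substrate 2 h at room temperature; 460:530 nm ratio fitted for gain of signal versus DMSO.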

The nature of assay [8]: TOX21_TRB_BLA_Agonist_Followup_viability: Viability Assessment in the Tox21 Thyroid Hormone Receptor beta Agonism Beta-lactamase (BLA) Follow-Up Assay (AID 2283956). Put shortly: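 TRb-bla HEK293T cells (GAL4-DBD/human TRb LBD) in 2% charcoal-stripped FBS medium were exposed 18 h at 37C to 11 concentrations in triplicate. CellTiter-Glo ATP luminescence was read after 30 min at room temperature, with bidirectional fitting against DMSO.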

The target of assay [9] is THRB (gene 7068) (UniProt P10828). As to the kind of experiment: TOX21_TRB_COA_Agonist_Followup_ratio: Tox21 Thyroid Hormone Receptor beta Agonism through Coactivator Recruitment Follow-Up Assay, Ratio (AID 2283963; active means hit-call score of the fitted dose curve at least 0.9, where 1 is the maximum; inactive means score below 0.9). Put shortly: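 GST-TRb LBD 5.0 nM + 0.10% BSA + cpd; add fluorescein-SRC-2 200 nM / Tb anti-GST Ab 2 nM; TR-FRET ex 340, em 520:495; norm DMSO 0%, T3 100%.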

Assay [10] in a line: TOX21_TR_RXR_BLA_Agonist_Followup_viability: Viability Assessment in the Tox21 Thyroid Hormone Receptor beta Retinoid X Receptor alpha (RXRa) Agonism Beta-lactamase (BLA) Follow-Up Assay (AID 2283970). In short, it runs like this: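 RXRa-UAS-bla HEK293T cells, 2,500/well in phenol red-free DMEM with 2% charcoal-stripped FBS, dosed for 16 h at 37C. Viability measured by CellTiter-Glo ATP luminescence; fitted bidirectionally against DMSO baseline, loss of signal indicating cytotoxicity.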

Assay [11] deals with PGR (gene 5241) (UniProt P06401). Briefly: TOX21_PR_BLA_Followup_Antagonist_ratio: Tox21 HEK293 Progesterone Receptor (PR) Antagonism Beta-lactamase Follow-Up Assay, Ratio (AID 2283934). In short, it runs like this:
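PR-UAS-bla HEK293T cells, 3,000/well in 2% charcoal-stripped FBS, given compound plus 1nM R5020 agonist for 16 hr at 37C. Beta-lactamase FRET substrate 2 hours, ratio cleaved/uncleaved fluorescence; viability by CellTiter-Glo in same wells.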

Assay [12] can be described thus: TOX21_PR_BLA_Followup_Agonist_viability: Viability Assessment in the Tox21 HEK293 Progesterone Receptor (PR) Agonism Beta-lactamase Follow-Up Assay (AID 2283935).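 Further: signal loss means lower viability so actives are cytotoxic.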 In short, it runs like this:
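PR-UAS-bla HEK293T cells in 2% charcoal-stripped FBS medium, plated 6 hr before compound addition, exposed 16 hr at 37C. Viability read by CellTiter-Glo ATP luminescence after 30 min at room temperature, in the same wells as the beta-lactamase readout.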

The nature of assay [13]: TOX21_PR_BLA_Followup_Antagonist_viability: Viability Assessment in the Tox21 HEK293 Progesterone Receptor (PR) Antagonism Beta-lactamase Follow-Up Assay (AID 2283936).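 Further: hits lower the luminescence signal meaning cytotoxicity.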 Put shortly: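 PR-UAS-bla HEK293T cells (3,000/well, 2% charcoal-stripped FBS) given compound plus R5020 agonist, 16 h at 37C. CellTiter-Glo added after bla read, 30 min at room temperature; luminescence loss indicates cytotoxicity.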

Assay [14] addresses PGR (gene 5241) (UniProt P06401). As to the kind of experiment: TOX21_PR_LUC_Followup_Antagonist: Tox21 HEK293 Progesterone Receptor (PR) Antagonism Luciferase Follow-Up Assay (AID 2283938).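 Further: curve fitted upward as signal gain over DMSO baseline despite antagonist label.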 Put shortly: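 HEK293-PR-A-luc cells, 3,000/well, preincubated 5 h at 37C before compound addition in DMSO; 16 h compound exposure at 37C. ONE-Glo luciferase luminescence read after 30 min at room temperature, fitted relative to DMSO baseline.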

A short description of assay [15]: TOX21_PR_LUC_Followup_Agonist_viability: Viability Assessment in the Tox21 HEK293 Progesterone Receptor (PR) Agonism Luciferase Follow-Up Assay (AID 2283941).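 Further: loss of signal means cytotoxicity so actives lower viability.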 Put shortly:
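HEK293-PR-A-luc cells, kept in 10% charcoal-stripped FBS medium, were treated with compounds for 16 h at 37C. Viability read as cellular ATP by luciferase-coupled luminescence; loss of signal indicates cytotoxicity.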

In assay [16] the target is Retinoic acid receptor RXR-alpha (Homo sapiens) (UniProt P19793). Briefly: TOX21_TR_RXR_BLA_Agonist_Followup_ratio: Tox21 Thyroid Hormone Receptor beta Retinoid X Receptor alpha (RXRa) Agonism Beta-lactamase (BLA) Follow-Up Assay, Ratio (AID 2283968). In short, it runs like this:
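RXRa-UAS-bla HEK293T cells, 5 h attachment at 37C/5% CO2, then 11 concentrations in triplicate for 16 h; 9-cis retinoic acid positive control. FRET-B/GCCF4-AM substrate 2 h at room temperature; 460:530 nm ratio, fitted for gain versus DMSO.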

The nature of assay [17]: CEETOX_H295R_TESTO_noMTC: CeeTox H295R High-throughput Steroidogenesis Assay for Testosterone (TESTO), maximum tolerated concentration (MTC) filtered results only (AID 2283924; active means hit-call score of the fitted dose curve at least 0.9, where 1 is the maximum; inactive means score below 0.9). Conditions: actives raise or lower the signal. In short, it runs like this:
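H295R cells prestimulated 48 h with 10 uM forskolin, then exposed 48 h to chemicals in 0.1% DMSO final. Testosterone in medium quantified by MTBE extraction and HPLC-MS/MS; bidirectional fit versus DMSO, concentrations […] filtered by MTT-based maximum tolerated concentration.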

Assay [18] addresses PGR (gene 5241) (UniProt P06401). Briefly: TOX21_PR_BLA_Followup_Agonist_ratio: Tox21 HEK293 Progesterone Receptor (PR) Agonism Beta-lactamase Follow-Up Assay, Ratio (AID 2283933). Put shortly:
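PR-UAS-bla HEK293T cells in medium with 2% charcoal-stripped FBS were dosed after 6 h plating and incubated 16 h at 37C. LiveBLAzer FRET substrate was added for 2 h at room temperature. Cleaved/uncleaved substrate ratio fitted against DMSO; CellTiter-Glo viability run in the same wells.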

Assay [19] shares this target. Briefly: TOX21_PR_LUC_Followup_Agonist: Tox21 HEK293 Progesterone Receptor (PR) Agonism Luciferase Follow-Up Assay (AID 2283937; active means hit-call score of the fitted dose curve at least 0.9, where 1 is the maximum; inactive means score below 0.9). In short, it runs like this:
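HEK293-PR-A-luc cells, conditioned 5 days in 10% charcoal-stripped FBS medium, seeded 3,000/well for 5 h, then compound-treated 16 h at 37C. ONE-Glo luminescence read after 30 min at room temperature; gain of signal versus DMSO.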

A short description of assay [20]: TOX21_PR_LUC_Followup_Antagonist_viability: Viability Assessment in the Tox21 HEK293 Progesterone Receptor (PR) Antagonism Luciferase Follow-Up Assay (AID 2283940). Put shortly:
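HEK293-PR-A-luc cells kept in charcoal-stripped FBS medium were plated 5 h before compound addition, then exposed 16 h at 37C; viability read as cellular ATP by luciferase luminescence, loss of signal indicating cytotoxicity.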

Chain of Retinoic acid receptor RXR-alpha (Homo sapiens) (P19793 whole entry, looked up): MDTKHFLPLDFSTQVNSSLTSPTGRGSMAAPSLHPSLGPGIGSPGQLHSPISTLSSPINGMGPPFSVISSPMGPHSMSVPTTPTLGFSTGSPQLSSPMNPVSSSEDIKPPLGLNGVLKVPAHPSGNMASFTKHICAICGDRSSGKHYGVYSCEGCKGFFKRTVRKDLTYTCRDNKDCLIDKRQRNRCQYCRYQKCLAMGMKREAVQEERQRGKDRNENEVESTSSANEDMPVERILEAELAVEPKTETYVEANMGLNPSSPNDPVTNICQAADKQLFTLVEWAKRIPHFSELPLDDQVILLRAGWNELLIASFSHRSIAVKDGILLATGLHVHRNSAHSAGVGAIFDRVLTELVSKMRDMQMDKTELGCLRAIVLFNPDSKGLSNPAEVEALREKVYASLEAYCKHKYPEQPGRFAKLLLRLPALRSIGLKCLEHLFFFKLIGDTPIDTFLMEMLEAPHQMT
Chain of THRA (gene 7067) (P10827 whole entry, looked up, the tested form may be a part): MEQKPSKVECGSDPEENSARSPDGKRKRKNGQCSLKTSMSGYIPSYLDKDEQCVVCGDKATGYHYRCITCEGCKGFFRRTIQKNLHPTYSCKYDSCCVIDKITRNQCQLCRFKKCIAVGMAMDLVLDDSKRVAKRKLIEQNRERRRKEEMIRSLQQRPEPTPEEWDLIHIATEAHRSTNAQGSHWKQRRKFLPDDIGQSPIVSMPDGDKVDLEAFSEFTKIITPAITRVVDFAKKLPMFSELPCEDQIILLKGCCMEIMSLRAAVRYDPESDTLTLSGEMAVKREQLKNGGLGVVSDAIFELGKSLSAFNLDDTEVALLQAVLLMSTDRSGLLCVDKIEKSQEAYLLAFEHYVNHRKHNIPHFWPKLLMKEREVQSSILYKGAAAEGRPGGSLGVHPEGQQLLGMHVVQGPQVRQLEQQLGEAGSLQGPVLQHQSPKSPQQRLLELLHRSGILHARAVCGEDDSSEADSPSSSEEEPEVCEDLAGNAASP
Chain of PGR (gene 5241) (P06401 whole entry, looked up): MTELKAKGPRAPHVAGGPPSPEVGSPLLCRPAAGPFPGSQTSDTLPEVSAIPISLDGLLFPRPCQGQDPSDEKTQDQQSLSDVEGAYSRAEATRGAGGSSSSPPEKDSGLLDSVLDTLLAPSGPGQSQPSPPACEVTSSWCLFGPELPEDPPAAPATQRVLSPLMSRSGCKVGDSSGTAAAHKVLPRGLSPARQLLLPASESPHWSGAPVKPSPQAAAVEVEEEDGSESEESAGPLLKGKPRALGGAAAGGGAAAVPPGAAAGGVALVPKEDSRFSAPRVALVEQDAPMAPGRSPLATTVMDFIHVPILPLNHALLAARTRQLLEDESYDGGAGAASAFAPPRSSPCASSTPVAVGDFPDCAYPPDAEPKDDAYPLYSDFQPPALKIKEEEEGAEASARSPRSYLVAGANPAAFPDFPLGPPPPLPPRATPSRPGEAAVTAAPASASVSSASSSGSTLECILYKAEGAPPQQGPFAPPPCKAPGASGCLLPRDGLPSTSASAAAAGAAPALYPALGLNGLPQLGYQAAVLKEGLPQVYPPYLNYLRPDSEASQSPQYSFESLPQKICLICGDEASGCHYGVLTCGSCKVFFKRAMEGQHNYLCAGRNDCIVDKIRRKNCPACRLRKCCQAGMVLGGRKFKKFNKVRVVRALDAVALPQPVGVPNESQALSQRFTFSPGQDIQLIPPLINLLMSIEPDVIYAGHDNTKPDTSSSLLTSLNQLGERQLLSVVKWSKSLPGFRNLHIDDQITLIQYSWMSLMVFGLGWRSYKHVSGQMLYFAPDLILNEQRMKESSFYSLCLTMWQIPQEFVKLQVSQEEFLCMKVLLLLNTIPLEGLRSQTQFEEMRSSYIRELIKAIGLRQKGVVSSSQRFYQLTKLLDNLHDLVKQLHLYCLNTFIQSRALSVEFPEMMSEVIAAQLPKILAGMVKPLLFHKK
Chain of THRB (gene 7068) (P10828 whole entry, looked up, the tested form may be a part): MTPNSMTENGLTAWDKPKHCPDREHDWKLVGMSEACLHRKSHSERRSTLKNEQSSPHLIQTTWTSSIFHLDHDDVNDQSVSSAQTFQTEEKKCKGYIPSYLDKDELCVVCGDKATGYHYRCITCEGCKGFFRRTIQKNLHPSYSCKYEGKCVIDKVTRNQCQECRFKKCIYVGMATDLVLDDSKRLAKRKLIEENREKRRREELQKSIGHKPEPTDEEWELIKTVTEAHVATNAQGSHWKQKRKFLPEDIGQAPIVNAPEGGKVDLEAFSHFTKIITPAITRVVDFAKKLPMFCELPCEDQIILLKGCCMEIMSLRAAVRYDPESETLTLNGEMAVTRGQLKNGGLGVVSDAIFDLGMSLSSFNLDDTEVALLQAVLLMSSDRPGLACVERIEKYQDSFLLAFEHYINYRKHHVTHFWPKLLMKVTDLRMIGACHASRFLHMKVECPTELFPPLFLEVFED
Chain of Ratio of Nucleoli Translocation and Cytoplasm, AR (gene 367) (P10275 whole entry, looked up): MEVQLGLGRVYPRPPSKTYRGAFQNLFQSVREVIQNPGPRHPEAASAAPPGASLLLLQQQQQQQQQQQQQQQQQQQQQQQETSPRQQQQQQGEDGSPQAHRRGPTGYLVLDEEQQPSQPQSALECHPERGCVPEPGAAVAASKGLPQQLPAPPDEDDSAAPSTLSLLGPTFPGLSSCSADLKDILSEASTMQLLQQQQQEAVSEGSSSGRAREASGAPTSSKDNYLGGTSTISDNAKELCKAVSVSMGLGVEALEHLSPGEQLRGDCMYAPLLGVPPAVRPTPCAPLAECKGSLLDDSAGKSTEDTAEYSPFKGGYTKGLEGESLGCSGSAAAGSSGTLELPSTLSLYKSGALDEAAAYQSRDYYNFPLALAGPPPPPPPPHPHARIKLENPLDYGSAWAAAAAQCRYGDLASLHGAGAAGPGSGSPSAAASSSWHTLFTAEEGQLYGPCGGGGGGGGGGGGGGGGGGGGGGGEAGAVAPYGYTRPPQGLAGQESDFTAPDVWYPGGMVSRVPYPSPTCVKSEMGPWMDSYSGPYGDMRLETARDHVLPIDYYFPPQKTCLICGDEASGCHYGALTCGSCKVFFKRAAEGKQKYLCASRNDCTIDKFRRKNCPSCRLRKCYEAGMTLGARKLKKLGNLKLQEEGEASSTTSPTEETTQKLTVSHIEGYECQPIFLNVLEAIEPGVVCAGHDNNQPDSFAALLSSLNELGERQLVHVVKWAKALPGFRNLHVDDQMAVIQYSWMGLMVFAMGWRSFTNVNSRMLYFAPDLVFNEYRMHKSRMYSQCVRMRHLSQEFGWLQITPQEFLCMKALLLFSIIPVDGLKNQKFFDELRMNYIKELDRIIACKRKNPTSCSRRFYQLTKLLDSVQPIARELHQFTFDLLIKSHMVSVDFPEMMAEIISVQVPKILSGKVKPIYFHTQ
Chain of Nucleoli Translocation, AR (gene 367) (P10275 whole entry, looked up): as above
Chain of Thyroid hormone receptor alpha (Rattus norvegicus) + Thyroid hormone receptor beta (Rattus norvegicus) (P63059 whole entry, looked up): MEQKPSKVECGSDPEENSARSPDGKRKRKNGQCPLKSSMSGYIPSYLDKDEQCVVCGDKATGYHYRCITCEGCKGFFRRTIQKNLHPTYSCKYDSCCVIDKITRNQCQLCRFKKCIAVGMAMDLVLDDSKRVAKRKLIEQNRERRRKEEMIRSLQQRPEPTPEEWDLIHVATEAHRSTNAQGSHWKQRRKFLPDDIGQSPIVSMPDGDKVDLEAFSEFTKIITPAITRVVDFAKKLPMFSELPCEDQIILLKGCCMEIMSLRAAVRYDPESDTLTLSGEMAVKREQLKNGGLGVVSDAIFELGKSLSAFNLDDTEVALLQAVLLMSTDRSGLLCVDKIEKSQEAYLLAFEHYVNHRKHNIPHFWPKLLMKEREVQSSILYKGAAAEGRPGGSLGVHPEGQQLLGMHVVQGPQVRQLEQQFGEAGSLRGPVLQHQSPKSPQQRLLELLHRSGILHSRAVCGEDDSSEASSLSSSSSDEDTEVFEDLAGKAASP
Chain of Thyroid hormone receptor alpha (Rattus norvegicus) + Thyroid hormone receptor beta (Rattus norvegicus) (P18113 whole entry, looked up): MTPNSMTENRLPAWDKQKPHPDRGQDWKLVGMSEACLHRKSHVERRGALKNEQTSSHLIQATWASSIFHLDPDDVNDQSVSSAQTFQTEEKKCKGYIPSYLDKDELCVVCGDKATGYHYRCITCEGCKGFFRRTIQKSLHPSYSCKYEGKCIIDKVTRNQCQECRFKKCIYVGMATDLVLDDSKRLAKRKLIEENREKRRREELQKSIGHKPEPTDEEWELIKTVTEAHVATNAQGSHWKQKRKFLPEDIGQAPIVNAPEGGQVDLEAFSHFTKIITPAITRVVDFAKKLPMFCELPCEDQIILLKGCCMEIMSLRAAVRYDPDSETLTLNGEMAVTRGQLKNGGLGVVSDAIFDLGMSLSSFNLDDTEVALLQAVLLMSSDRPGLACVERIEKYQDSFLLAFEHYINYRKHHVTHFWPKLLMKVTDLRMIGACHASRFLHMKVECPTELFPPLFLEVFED

Take `Cc1cc(Cl)ccc1OCCCC(=O)O`: the molecule was classed as inactive in assay [1] and in assay [2].

Broadly, the AC50 is the concentration at which the activity in the assay is half-maximal. With `O=C1c2ccccc2C(=O)C1C(=O)C(c1ccccc1)c1ccc(Cl)cc1` (stereo unspecified), the AC50 in assay [3] was 19.8 µM (active); in assay [4] it was 50 µM (active). In addition, the result in assay [1] and in assay [2] was inactive.

Turning to `c1csc(-c2ccc(-c3cccs3)s2)c1`, the outcome in assay [5], in assay [6], in [7], in assay [8], in [9] and in [10] was inactive.

`CCCCCCCCCCCCc1cccc(S(=O)(=O)O)c1`: the half-maximal activity concentration (AC50) in assay [3] was 129 µM (active).

As to `O=S(=O)(Oc1ccc(Cl)cc1)c1ccc(Cl)cc1`, the result in assay [11], in [12], in assay [13], in assay [14] and in assay [15] was inactive.

Turning to `O=C(Cl)OCCOCCOC(=O)Cl`, the result in assay [5], in assay [6], in assay [7], in [8], in assay [9] and in assay [16] was inactive.

On to `N#CCC#N`, for which the molecule was classed as inactive in [4].

In the case of `CC1(C)COP(Oc2ccccc2)OC1`, the result in assay [5], in [6], in assay [8], in [9], in assay [16] and in [10] was inactive.

`CCOP(=S)(OCC)OP(=S)(OCC)OCC`: the AC50 in assay [4] is 72.1 µM (active). Besides, the call in assay [1] and in [2] was inactive.

For the molecule `c1cc[c]([Sb]([c]2ccccc2)[c]2ccccc2)cc1`, the call in [17] was inactive.

`CN(C)c1ccc(N=O)cc1`: the result in assay [6], in [8] and in assay [9] was inactive. For the same molecule, the AC50 in assay [10] was 49.6 µM (active).

On to `CC(C)CC(C)(c1ccc(O)cc1)c1ccc(O)cc1`, for which the outcome in assay [18], in [12], in [13], in assay [19], in assay [20] and in assay [15] was inactive. Also, the half-maximal activity concentration (AC50) in assay [11] is 12.7 µM (active); in [14] it was 12.2 µM (active).

On to `CCOP(=S)(OCC)Oc1ccc(Cl)cc1Cl`, for which the AC50 in [11] was 33.2 µM (active). In addition, the call in assay [12], in assay [14], in assay [20] and in assay [15] was inactive.

For the molecule `OC(Cc1ccccc1Cl)(Cn1[nH]cnc1=S)C1(Cl)CC1` (stereo unspecified), the molecule was classed as inactive in assay [4], in assay [1] and in assay [2].

Take `Nc1ccc(-c2ccccc2)cc1`: the AC50 in assay [11] was 22.3 µM (active). Besides, the molecule was classed as inactive in [12], in assay [13], in [14], in assay [20] and in [15].

In the case of `COCCl`, the molecule was called inactive in [4], in assay [1] and in [2].

With `O=S1OC[C@@H]2[C@H](CO1)[C@]1(Cl)C(Cl)=C(Cl)[C@@]2(Cl)C1(Cl)Cl` (stereo partly specified), in assay [4], the AC50 was 32.2 µM (active).

For the molecule `CCC[CH2][Sn]([CH2]CCC)([CH2]CCC)[CH2]CCC`, the result in assay [6], in assay [7], in assay [8], in [9] and in assay [10] was inactive. Also, the AC50 in [16] is 5.08 µM (active).
